Experiment in all cases: yeast three-hybrid, YBZ-1, SC-Leu-His + 0.5 mM 3-AT, 4 days
Common to all, as to conditions: tags: N-Gal4 AD-HA kept; label: inside an RPR1-promoter hybrid RNA with tandem MS2 sites; ssRNA

One assay deals with PUM1 PUF domain R1-TMR (Homo sapiens, UniProt Q14671 828-1176, S863T;R864M;Q867R). The method, boiled down:
(§1)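 The interaction score is the log change in variant frequency from input to selection. Scores were computed in log2 with a pseudocount of 1 for absent variants, using Illumina sequencing of PCR-amplified repeat regions. The input came from four days on SC-Leu and the selection from four days on SC-Leu-His + 0.5 mM 3-AT. The cells were strain YBZ-1 (LexA–MS2 coat fusion, HIS3 reporter) co-expressing Pumilio-1 PUF domain libraries and matching RNA elements from a centromeric plasmid.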

The target in the next assay is PUM1 PUF domain R1-GCR (Homo sapiens, UniProt Q14671 828-1176, S863G;R864C;Q867R). The method, boiled down:
as §1

In another assay the target is PUM1 PUF domain R1-KGS (Homo sapiens, UniProt Q14671 828-1176, S863K;R864G;Q867S). The method, boiled down: as §1
Sequence of PUM1 PUF domain R1-KGS (Q14671 828-1176 S863K/R864G/Q867S): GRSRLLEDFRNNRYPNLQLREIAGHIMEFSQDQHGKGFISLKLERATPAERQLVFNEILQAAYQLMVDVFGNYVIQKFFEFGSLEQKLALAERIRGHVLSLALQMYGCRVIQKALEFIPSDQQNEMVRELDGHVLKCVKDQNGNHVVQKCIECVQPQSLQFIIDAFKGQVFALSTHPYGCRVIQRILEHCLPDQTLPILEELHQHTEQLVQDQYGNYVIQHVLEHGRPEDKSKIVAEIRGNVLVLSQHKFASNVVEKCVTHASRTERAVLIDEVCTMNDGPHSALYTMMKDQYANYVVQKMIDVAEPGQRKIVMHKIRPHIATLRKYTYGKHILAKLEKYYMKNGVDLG
The target of the next assay is PUM1 PUF domain R8-RHI (Homo sapiens, UniProt Q14671 828-1176, N1122R;Y1123H;Q1126I). The method, boiled down:
as §1

For a further assay, the target named is PUM1 PUF domain R8-RFT (Homo sapiens, UniProt Q14671 828-1176, N1122R;Y1123F;Q1126T). The method, boiled down:
as §1

A further assay deals with PUM1 PUF domain R8-HWG (Homo sapiens, UniProt Q14671 828-1176, N1122H;Y1123W;Q1126G). The method, boiled down: as §1
Sequence of PUM1 PUF domain R8-HWG (Q14671 828-1176 N1122H/Y1123W/Q1126G): as the sequence (Q14671 828-1176 S863K/R864G/Q867S) above, with K36S, G37R, S40Q, N295H, Y296W, Q299G counted along it
The next assay concerns the target PUM1 PUF domain R8-YHR (Homo sapiens, UniProt Q14671 828-1176, N1122Y;Y1123H;Q1126R). The method, boiled down: as §1
In a further assay the target is PUM1 PUF domain R5-RGP (Homo sapiens, UniProt Q14671 828-1176, C1007R;R1008G;Q1011P). The method, boiled down: as §1
The target of the next assay is PUM1 PUF domain R5-FKR (Homo sapiens, UniProt Q14671 828-1176, C1007F;R1008K;Q1011R). The method, boiled down:
as §1

The target in another assay is PUM1 PUF domain R5-KND (Homo sapiens, UniProt Q14671 828-1176, C1007K;R1008N;Q1011D). The method, boiled down: as §1
For a further assay, the target named is PUM1 PUF domain R5-GGR (Homo sapiens, UniProt Q14671 828-1176, C1007G;R1008G;Q1011R). The method, boiled down: as §1
Sequence of PUM1 PUF domain R5-GGR (Q14671 828-1176 C1007G/R1008G/Q1011R): as the sequence (Q14671 828-1176 S863K/R864G/Q867S) above, with K36S, G37R, S40Q, C180G, R181G, Q184R counted along it
The target of another assay is PUM1 PUF domain R5-RHF (Homo sapiens, UniProt Q14671 828-1176, C1007R;R1008H;Q1011F). The method, boiled down: as §1
Sequence of PUM1 PUF domain R5-RHF (Q14671 828-1176 C1007R/R1008H/Q1011F): as the sequence (Q14671 828-1176 S863K/R864G/Q867S) above, with K36S, G37R, S40Q, C180R, R181H, Q184F counted along it
The next assay has as its target T1, PUM1 PUF domain R6-VYG (Homo sapiens, UniProt Q14671 828-1176, N1043V;Q1047G).
T1 sequence: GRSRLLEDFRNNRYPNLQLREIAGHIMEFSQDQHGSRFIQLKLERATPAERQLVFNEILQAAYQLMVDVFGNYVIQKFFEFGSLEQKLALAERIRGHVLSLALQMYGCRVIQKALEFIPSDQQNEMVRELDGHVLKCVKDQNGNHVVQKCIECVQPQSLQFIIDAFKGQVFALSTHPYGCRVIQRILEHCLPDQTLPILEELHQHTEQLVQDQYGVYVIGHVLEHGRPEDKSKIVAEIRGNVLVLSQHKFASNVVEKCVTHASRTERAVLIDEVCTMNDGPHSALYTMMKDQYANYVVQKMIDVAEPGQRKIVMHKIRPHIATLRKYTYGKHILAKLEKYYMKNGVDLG
The method, boiled down:
as §1

Sequence of PUM1 PUF domain R8-RFT (Q14671 828-1176 N1122R/Y1123F/Q1126T): as the sequence (Q14671 828-1176 S863K/R864G/Q867S) above, with K36S, G37R, S40Q, N295R, Y296F, Q299T counted along it
Sequence of PUM1 PUF domain R8-YHR (Q14671 828-1176 N1122Y/Y1123H/Q1126R): as the sequence (Q14671 828-1176 S863K/R864G/Q867S) above, with K36S, G37R, S40Q, N295Y, Y296H, Q299R counted along it

As for “GGCUAGAACUAGUGGAUCCCCCGGCGCCCGGCGGCUCGAGCCCGGGUAAGUGUAAAUCGUCUGCAUGCCGCCGGGCGCCAUGCCUGCAGGUCGACUCUAGAAAACAUG”, the binding signal is 2.55 log2 enrichment (interaction score) in the assay with PUM1 PUF domain R1-TMR, 2.53 log2 enrichment (interaction score) with PUM1 PUF domain R1-GCR and 5.23 log2 enrichment (interaction score) with PUM1 PUF domain R1-KGS.
As for “GGCUAGAACUAGUGGAUCCCCCGGCGCCCGGCGGCUCGAGCCCGGGUAAGCGUAAAUAGUCUGCAUGCCGCCGGGCGCCAUGCCUGCAGGUCGACUCUAGAAAACAUG”, the binding signal with PUM1 PUF domain R8-RHI is 5.37 log2 enrichment (interaction score); in the assay with PUM1 PUF domain R8-RFT it was 5.64 log2 enrichment (interaction score); in the assay with PUM1 PUF domain R8-HWG, 4.11 log2 enrichment (interaction score); with PUM1 PUF domain R8-YHR it was 3.34 log2 enrichment (interaction score).
For “GGCUAGAACUAGUGGAUCCCCCGGCGCCCGGCGGCUCGAGCCCGGGUAAGUGUCAAUAGUCUGCAUGCCGCCGGGCGCCAUGCCUGCAGGUCGACUCUAGAAAACAUG”, the binding signal is 2.99 log2 enrichment (interaction score) with PUM1 PUF domain R5-RGP; 3.62 log2 enrichment (interaction score) in the assay with PUM1 PUF domain R5-FKR; 3.62 log2 enrichment (interaction score) in the assay with PUM1 PUF domain R5-KND; 4.92 log2 enrichment (interaction score) with PUM1 PUF domain R5-GGR; 2.99 log2 enrichment (interaction score) with PUM1 PUF domain R5-RHF.
On to “GGCUAGAACUAGUGGAUCCCCCGGCGCCCGGCGGCUCGAGCCCGGGUAAGUGUAAAUAGUCUGCAUGCCGCCGGGCGCCAUGCCUGCAGGUCGACUCUAGAAAACAUG”, for which the binding signal was 1.61 log2 enrichment (interaction score) in the assay with PUM1 PUF domain R6-VYG, 4.66 log2 enrichment (interaction score) in the assay with PUM1 PUF domain R8-RFT and 4.47 log2 enrichment (interaction score) with PUM1 PUF domain R8-HWG.
Regarding “GGCUAGAACUAGUGGAUCCCCCGGCGCCCGGCGGCUCGAGCCCGGGUAAGUGAAAAUAGUCUGCAUGCCGCCGGGCGCCAUGCCUGCAGGUCGACUCUAGAAAACAUG”, the binding signal with PUM1 PUF domain R6-VYG was 5.61 log2 enrichment (interaction score).
Regarding “GGCUAGAACUAGUGGAUCCCCCGGCGCCCGGCGGCUCGAGCCCGGGUAAGUGUAAAUUGUCUGCAUGCCGCCGGGCGCCAUGCCUGCAGGUCGACUCUAGAAAACAUG”, the binding signal with PUM1 PUF domain R1-GCR is 1.58 log2 enrichment (interaction score); in the assay with PUM1 PUF domain R1-KGS it was 4.48 log2 enrichment (interaction score).
In the case of “GGCUAGAACUAGUGGAUCCCCCGGCGCCCGGCGGCUCGAGCCCGGGUAAGUGUUAAUAGUCUGCAUGCCGCCGGGCGCCAUGCCUGCAGGUCGACUCUAGAAAACAUG”, the binding signal with PUM1 PUF domain R5-FKR was 2.17 log2 enrichment (interaction score); in the assay with PUM1 PUF domain R5-GGR, 1.88 log2 enrichment (interaction score); with PUM1 PUF domain R5-RHF it was 3.71 log2 enrichment (interaction score).

For the origin of these results see publication PMC8384837, “Expanding the binding specificity for RNA recognition by a PUF domain”.
